± gives the standard deviation of the averaged measurements. Whole data set: some 1,900 compounds, median “CD40L-induced NF-kB luciferase activity, plate-corrected, relative to DMSO (0) and IKK inhibitor VII (-100) controls” near 0.032, cut for the lowest 2% near -26. This is one part of a sample in which the lowest values are shown more often than they occur.
The compounds below were run on BL2-NFkB-Luc (assay: CD40L-induced NF-kB luciferase activity, plate-corrected, relative to DMSO (0) and IKK inhibitor VII (-100) controls (% normalized activity); higher = more NF-kB reporter activity (less inhibition)). Conditions: 9.4 µM; stimulus: tCD40L 64 ng/ml; 4.5 h.
Protocol: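 BL2 B cells with a stable NF-kB response-element luciferase reporter (BL2-NFkB-Luc), 384-well. Cells were pre-incubated with compound at 9.4 uM for 1 h at 37 C, then stimulated with 64 ng/ml trimerized CD40L for 4.5 h; luciferase was read with Steady-Glo. Signal was normalised per plate in Genedata (median DMSO neutral control = 0, median IKK inhibitor VII at 50 uM = -100) with Assay Median plate-pattern correction; duplicate plates.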

Question: How did the “CD40L-induced NF-kB luciferase activity” value turn out when CC(C)C[C@H](NC(=O)[C@@H]1CCCN1C(=O)[C@@H](N)Cc1ccc(O)cc1)C(=O)NCC(N)=O was run?
Answer: Its value is -28.7 ± 4.1.

Question: O=C1C=Cc2ccccc2C1=O was tested. Which “CD40L-induced NF-kB luciferase activity” value did it give?
Answer: Its value is 4.88 ± 5.5.

Question: With CCN(CC)C(=O)N[C@H]1C[C@@H]2c3cccc4[nH]cc(c34)C[C@H]2N(C)C1 as the compound, how does the “CD40L-induced NF-kB luciferase activity” value read?
Answer: Its value is -15 ± 8.3.

Question: Which “CD40L-induced NF-kB luciferase activity” value does the source give for CN[C@H](C)[C@H](O)c1ccccc1 here?
Answer: The value was -2.12 ± 1.3.

Question: How did the “CD40L-induced NF-kB luciferase activity” value turn out when CC(C)C[C@H]1C(=O)N2CCC[C@H]2[C@]2(O)O[C@](NC(=O)[C@@H]3C=C4c5cccc6[nH]c(Br)c(c56)CC4N(C)C3)(C(C)C)C(=O)N12 (stereo partly drawn) was run?
Answer: The value was 3.22 ± 1.5.

Question: c1ccc2c3c([nH]c2c1)CNCC3 was tested. Which “CD40L-induced NF-kB luciferase activity” value did it give?
Answer: Its value is -0.0865 ± 4.1.

Question: With CC12CN3CC(C)(CN(C1)C3c1cccs1)C2O (stereo not drawn) as the compound, how does the “CD40L-induced NF-kB luciferase activity” value read?
Answer: The value was -2.02 ± 2.9.

Question: Which “CD40L-induced NF-kB luciferase activity” value does the source give for CN1C2CCC1CC(OC(=O)c1ccc(Cl)cc1)C2 (stereo not drawn) here?
Answer: The value was -2.24 ± 2.5.

Question: COc1ccc(CCN2CCC(Nc3nc4ccccc4n3Cc3ccc(F)cc3)CC2)cc1 was tested. Which “CD40L-induced NF-kB luciferase activity” value did it give?
Answer: Its value is -4.18 ± 3.9.

Question: Which “CD40L-induced NF-kB luciferase activity” value does the source give for COc1ccc(CN2CC3CC(C2)c2cccc(=O)n2C3)cc1OC (stereo not drawn) here?
Answer: Its value is -5.62 ± 3.4.

Question: For CC[C@H]1CN2CCc3cc(OC)c(OC)cc3[C@@H]2C[C@@H]1C[C@H]1NCCc2cc(OC)c(OC)cc21, which “CD40L-induced NF-kB luciferase activity” value is on record?
Answer: The value was -93.93 ± 0.21.

Question: With COc1ccc(OCC(=O)N2c3ccc(C)cc3C3CN(C)CCC32)cc1 (stereo not drawn) as the compound, how does the “CD40L-induced NF-kB luciferase activity” value read?
Answer: The value was 0.261 ± 0.6.

Question: For CCCC[N+]1(C)[C@@H]2CC(OC(=O)[C@H](CO)c3ccccc3)C[C@H]1[C@@H]1O[C@@H]12 (stereo partly drawn), which “CD40L-induced NF-kB luciferase activity” value is on record?
Answer: The value was -0.479 ± 2.2.

Question: O=C1C(=O)c2ccccc2-c2ccccc21 was tested. Which “CD40L-induced NF-kB luciferase activity” value did it give?
Answer: Its value is -94.61 ± 0.41.

Question: Which “CD40L-induced NF-kB luciferase activity” value does the source give for CC(C)(C)NCC(O)c1cc(Cl)c(N)c(Cl)c1 (stereo not drawn) here?
Answer: The value was -3.51 ± 17.

Question: Which “CD40L-induced NF-kB luciferase activity” value does the source give for c1ccc2c(c1)[nH]c1cnccc12 here?
Answer: Its value is -5 ± 7.4.

Question: CC12CC[C@H]3[C@@H](CCC4(O)C[C@H](O)CCC34C=NNC(=O)Cc3ccccc3)C1(O)CCC2C1=CC(=O)OC1 (stereo partly drawn) was tested. Which “CD40L-induced NF-kB luciferase activity” value did it give?
Answer: Its value is -1.26 ± 0.48.

Question: For C[C@H]1OC[C@@H](C[N+](C)(C)C)O1, which “CD40L-induced NF-kB luciferase activity” value is on record?
Answer: Its value is -0.99 ± 1.9.

Question: COc1cc([C@@H]2c3cc4c(cc3[C@H](O)[C@H]3COC(=O)[C@H]23)OCO4)cc(OC)c1OC was tested. Which “CD40L-induced NF-kB luciferase activity” value did it give?
Answer: Its value is -50.7 ± 3.

Question: How did the “CD40L-induced NF-kB luciferase activity” value turn out when CCCC(=O)OCC[N+](C)(C)C was run?
Answer: Its value is -5.48 ± 4.7.

Question: With CCC1(c2ccccc2)C(=O)N(COC)C(=O)N(COC)C1=O as the compound, how does the “CD40L-induced NF-kB luciferase activity” value read?
Answer: The value was -30.1 ± 1.2.

Question: Cc1ccc2c(c1)C1CN(C)CCC1N2C(=O)Nc1cccc(Cl)c1 (stereo not drawn) was tested. Which “CD40L-induced NF-kB luciferase activity” value did it give?
Answer: The value was -6.16 ± 2.1.

Question: How did the “CD40L-induced NF-kB luciferase activity” value turn out when O=C1CSC2N1CCNC21CCCCC1 (stereo not drawn) was run?
Answer: The value was -1.57 ± 5.5.

Question: With C[C@@H]1O[C@@H](O[C@H]2C[C@@H](O)[C@]3(CO)[C@H]4[C@H](O)C[C@]5(C)[C@@H](C6COC(=O)C6)CC[C@]5(O)[C@@H]4CC[C@]3(O)C2)[C@H](O)[C@H](O)[C@H]1O (stereo partly drawn) as the compound, how does the “CD40L-induced NF-kB luciferase activity” value read?
Answer: Its value is 2.54 ± 3.8.

Question: How did the “CD40L-induced NF-kB luciferase activity” value turn out when CN1[C@@H]2CC[C@H]1CC(OC(=O)C1C=Nc3ccccc31)C2 (stereo partly drawn) was run?
Answer: The value was -2.21 ± 6.7.

Question: C[C@@H]1O[C@@H](O[C@H]2C[C@@H](O)[C@]3(CO)[C@H]4[C@H](O)C[C@]5(C)[C@@H](C6=CC(=O)OC6)CC[C@]5(O)[C@@H]4CC[C@]3(O)C2)[C@H](O)[C@H](O)[C@H]1O was tested. Which “CD40L-induced NF-kB luciferase activity” value did it give?
Answer: The value was -78.94 ± 0.33.

Question: How did the “CD40L-induced NF-kB luciferase activity” value turn out when C[C@]12CCC(=O)C=C1CCC1C2CC[C@@]2(C)C1CC[C@@]2(O)CC#N (stereo partly drawn) was run?
Answer: Its value is -0.607 ± 3.7.

Question: With CN(C)[C@@H]1C(=O)C(C(N)=O)C(=O)[C@@]2(O)C(=O)C3C(=O)c4c(O)cccc4[C@@](C)(O)[C@H]3[C@H](O)[C@@H]12 (stereo partly drawn) as the compound, how does the “CD40L-induced NF-kB luciferase activity” value read?
Answer: Its value is 0.102 ± 0.97.

From the supplement of paper PMC3656093
